Hits are enriched below; roughly 5.9% of the tested compounds scored in any of these assays.
RORg inh: qHTS for inhibitors of ROR gamma transcriptional activity; Nuclear receptor ROR-gamma (Mus musculus), P51450; Drosophila S2 Gal4-RORgamma UAS-luciferase reporter, 20 h; Potency, µM (series often up to 53.6 µM), inactives show top-dose activity change, negative = inhibition, usual class: inhibitors; actives 5.4% (n = 310,000); AID 2551, 2010; further: potency means the concentration at half of the fitted maximal effect; nearly all actives have a fitted effect of over 60% in size
Target sequence (P51450 whole entry, looked up, the tested form may be a part): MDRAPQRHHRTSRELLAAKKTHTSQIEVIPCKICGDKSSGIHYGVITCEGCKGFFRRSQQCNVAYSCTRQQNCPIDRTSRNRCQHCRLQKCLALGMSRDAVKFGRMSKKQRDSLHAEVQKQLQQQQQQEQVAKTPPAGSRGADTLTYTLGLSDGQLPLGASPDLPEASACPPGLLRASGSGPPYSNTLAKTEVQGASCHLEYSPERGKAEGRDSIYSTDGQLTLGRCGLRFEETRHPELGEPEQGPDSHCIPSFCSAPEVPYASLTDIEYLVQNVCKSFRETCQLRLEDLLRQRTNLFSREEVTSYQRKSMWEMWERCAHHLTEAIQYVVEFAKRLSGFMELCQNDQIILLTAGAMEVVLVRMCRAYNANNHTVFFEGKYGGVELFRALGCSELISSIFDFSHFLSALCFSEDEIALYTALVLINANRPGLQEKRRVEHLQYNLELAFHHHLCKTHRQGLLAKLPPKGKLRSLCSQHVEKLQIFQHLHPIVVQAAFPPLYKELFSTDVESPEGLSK
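Read-out: Photinus luciferase luminescence; inhibitors lower reporter signal. Insect Schneider cells with Gal4-ROR gamma fusion under metallothionein promoter, UAS reporter; 700 uM final copper sulfate induction, 20 hr, ambient temperature.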
TrxR1 substrate: qHTS Assay for Substrates of Mammalian Selenoprotein Thioredoxin Reductase 1 (TrxR1): qHTS. purified TrxR1 substrate turnover, NADPH consumption readout. Thioredoxin reductase 1, cytoplasmic (Rattus norvegicus), O89049. actives 0.01% (n = 390,000). Potency, µM (top dose mostly 114 µM), for inactives: at the top dose activity change, negative = substrate turnover. AID 588456, 2011; further: potency means the concentration at half of the fitted maximal effect; nearly all actives have a fitted effect of over 50% in size
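Rat TrxR1, dispensed at 90 nM, was prereduced with 400 uM NADPH (final) for 5 min at ~22 deg C, then incubated with compound 15 min before 400 uM selenite. A first-read NADPH fluorescence drop versus no-compound background flagged substrates.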
GALK inhibitor: qHTS Assay for Inhibitors of Human Galactokinase (GALK) | actives 0.007% (n = 270,000) | Purified GALK, Kinase-Glo residual ATP luminescence | P51570 | Potency, µM (highest dose often 57.5 µM), for inactives: at the highest dose activity change, negative = inhibition, usual class: inhibitors; further: potency means the concentration at half of the fitted maximal effect
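ATP-depletion format; final 35 uM ATP, 100 uM D-galactose, 5 nM enzyme; pH 8.0 HEPES/Mg2+ buffer; 60 min RT; luminescence read 10 min after detection reagent.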
Coupling enz: qHTS Assay for Inhibitors of Fructose-1,6-bisphosphate Aldolase from Giardia Lamblia: Coupling assay counterscreen; activity change, negative = inhibition, % at 58.2 µM, hits read low; AID 2472, 2010; actives 0.67% (n = 290,000); coupling enzyme system counterscreen, AmpLite Red fluorescence; in the data active means activity change below about -30%
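Compounds tested against the coupling enzymes alone at 57.5 uM final; readout was AmpLite Red fluorescence (525/598 nm) after 20 min at RT.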
rTrxR1 inhibitor: qHTS Assay for Inhibitors of Mammalian Selenoprotein Thioredoxin Reductase 1 (TrxR1): qHTS; Thioredoxin reductase 1, cytoplasmic (Rattus norvegicus), O89049; recombinant rTrxR1, NADPH fluorescence consumption, selenite substrate; Potency, µM (highest dose often 114 µM), without a hit: at the highest dose activity change, negative = inhibition, hits mostly inhibitors; actives 1% (n = 390,000); further: potency means the concentration at half of the fitted maximal effect; nearly all actives have a fitted effect of over 65% in size
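Rat TrxR1 (90 nM in the dispensed reagent) was pre-reduced with 400 uM NADPH for 5 min at room temperature, then incubated with compound for 15 min. After 400 uM selenite was added, NADPH fluorescence (Ex 340/Em 450 nm) was followed for 8 min.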
Gal4-VP16 FLuc: VP16 counterscreen qHTS for inhibitors of ROR gamma transcriptional activity | Drosophila S2 Gal4-VP16 UAS-luciferase, luminescence, 20 h | Potency, µM (doses to about 53.6 µM), for inactives: at the top dose activity, negative = inhibition, hits mostly inhibitors | actives 3.5% (n = 310,000) | AID 2546, 2010;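 further: Gal4-VP16 expression switched on by copper sulfate through the metallothionein promoter; potency means the concentration at half of the fitted maximal effect; nearly all actives have a fitted effect of over 50% in size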
Active calls of the source: *; i = inactive; ? = inconclusive; nt = not tested or not shown; [ ] = remark or other dose. Unless noted, the call rests on the fitted dose curve; in most records, active means well fitted curve in the direction sought with a large enough effect; inconclusive means small, poorly fitted or top-dose-only effect, or another doubt; inactive means no such curve, though single readings can be large; an effect the other way counts as inactive or inconclusive. On the % scale 0 is the no-effect control and ±100 the full control effect.

SMILES | RORg inh | TrxR1 substrate | GALK inhibitor | Coupling enz | rTrxR1 inhibitor | Gal4-VP16 FLuc
O=C(Cn1nc(C(F)F)cc1C(F)F)NNC(=S)Nc1ccc(Cl)cc1 | -39% | -2% | -4% | 1 | -10% | -3%
CC1CCC(C(C)C)C(OC(=O)Cn2c(-c3ccc(F)cc3)[n+](C)c3ccccc32)C1 (configuration not stated) | ? | 2% | 2% | -1 | 1% | 7.1µM*
OCCCn1c(-c2ccccc2)n[nH]c1=S | -45% | -8% | 0% | -1 | -33% | -9%
CC(C)(C)c1ccc(C(=O)O/N=C(\N)c2ccccn2)cc1 | 0.16µM* | 2% | 7% | -3 | 23% | 5µM*
CC(C)(C)C(=O)NC(=O)Nc1ccccc1C(F)(F)F | -4% | -11%[57.1 µM] | 2% | 2 | -9%[57.1 µM] | -14%
Cn1c(=O)c2c(ncn2CC(=O)OCC(=O)Nc2sccc2C(N)=O)n(C)c1=O | nt | -2% | nt | nt | 5% | nt
CC1(C)C(CO)=CC(=O)C2=C1SCC(=O)N2 | -31% | -8% | nt | -2 | -6% | -6%
N/C(=N\C(=S)Nc1ccccc1)c1ccccc1 | 7.9µM* | -7% | -1% | -2 | 2% | ?
S=c1[nH]c(-c2ccccc2)cn1/N=C/c1ccc(Br)cc1 | 0.4µM* | 8%[57.1 µM] | 0% | 0 | -34% | 7.1µM*
CCC(C)NC(=O)CSc1nnc(-c2cc(-c3ccc(C)cc3)nc3ccccc23)n1N (configuration not stated) | 40% | 21%[57.1 µM] | -2% | -4 | -1%[57.1 µM] | 11%
CN(C(=O)Nc1ccccc1)C1CCS(=O)(=O)C1 (configuration not stated) | -9% | 9%[57.1 µM] | -2% | 2 | 3% | -5%
CCCCOCCOCCSC#N | 8% | nt | nt | nt | nt | -8%
COc1ccc(CNC(=O)COC(=O)c2cc3ccccc3o2)cc1 | nt | 7% | nt | nt | 27% | nt
S=c1[nH]nc(-c2ccc3ccccc3n2)n1Cc1ccccc1 | 2.2µM* | 0% | 0% | 1 | -8% | 5.6µM*
S=C(NCC1CCCCC1)Nc1ccc(Oc2ccccc2)cc1 | 2.8µM* | 2% | -1% | 0 | 4% | 5µM*
Cn1nnc(NC(=S)NC(=O)c2cccc3c(Br)cccc23)n1 | 0.89µM* | 4% | -4% | -1 | ? | 2.8µM*
O=C(Oc1c(Cl)cc(Cl)c2cccnc12)c1cccs1 | 0.63µM* | -1%[57.1 µM] | -2% | -5 | 9%[57.1 µM] | 1µM*
C=CCNc1oc(/C=C/c2ccccc2)nc1C#N | ? | i | -4% | -1 | ? | -18%
CN(C)/C=N/C(=S)Nc1ccccc1Cl | 6.3µM* | 5%[57.1 µM] | -1% | -3 | 15%[57.1 µM] | 8%[10 µM]
NNC(=O)c1cnn(Cc2ccccc2)c1N | -33% | 1% | 0% | 0 | 12% | -13%
CCC(C)c1ccc(O)c(NC(=S)NC(=O)c2cccnc2)c1 (configuration not stated) | 0.56µM* | -9% | 2% | -2 | -16% | 1.3µM*
COc1ccccc1NC(=O)c1cc2cc(Br)ccc2cc1O | ? | -10% | 5% | -20 | -6% | 8.9µM*
CC(=O)Oc1ccc(C(=O)Nc2cc(C)ccc2NC(=O)COc2ccccc2)cc1 | 22% | -3% | -3% | 1 | 8% | 7%
Cc1nn(Cc2cccc(C(=O)N3N=C(C(F)F)CC3(O)C(F)F)c2)c(C)c1[N+](=O)[O-] (configuration not stated) | ? | 2% | 2% | -1 | 6% | -25%
CCOc1cc([N+](=O)[O-])cc(/C=N/NC(=O)c2c(-c3ccccc3)noc2C)c1O | 0.63µM* | -3% | 2% | 0 | 6% | 0.63µM*
SMILES | RORg inh | TrxR1 substrate | GALK inhibitor | Coupling enz | rTrxR1 inhibitor | Gal4-VP16 FLuc
CC1(C)Cc2c(C#N)c(N3CCN(C(=O)c4ccccc4Cl)CC3)nc(-c3ccco3)c2CS1 | ? | 24%[57.1 µM] | -3% | -7 | 13µM* | -7%
O=C(CCCSc1nc2ccccc2[nH]1)Nc1nnc(-c2ccccc2)o1 | 13µM* | -3% | 2% | 0 | -7% | -22%
CCOc1ccc(CNC(=O)CC(C)n2nc(C)cc2C)cc1OC (configuration not stated) | nt | 1%[57.1 µM] | nt | nt | 13%[57.1 µM] | nt
CCOCCCNC(=O)CCc1ccc(-n2cnc3cccnc32)cc1 | -8% | -3% | -2% | 1 | -2% | 4%
Cc1[nH]n(C(N)=S)c(=O)c1N=Nc1ccc(S(=O)(=O)N2CCCC2)cc1 | 0.28µM* | -17% | 1% | 6 | -34% | 1.3µM*
Cc1cc(NC(=O)c2cc(CC(C)C)on2)n(-c2ccccc2)n1 | ? | -16% | -1% | 1 | 8%[57.1 µM] | -5%
CCC(C)c1ccc(OCC(=O)NNC(=O)C2CCCCC2)cc1 (configuration not stated) | 17% | -2% | 1% | nt | 18% | -3%
Cc1ccc(-c2nn(-c3cccc(F)c3)cc2CN(Cc2nccn2C)C(C)C)o1 | 5.6µM* | 19% | 9% | 2 | -62% | ?
CCOc1ccc(C(=S)NC2CCCCC2)cc1OCC | nt | -5% | 0% | 1 | -1% | nt
CC(C)c1ccccc1NC(=S)NC1CCCCC1 | 0.45µM* | 2% | -1% | -2 | 5% | 10µM*
Cc1cc2c(SCC(=O)NCC3CCCO3)ncnc2s1 (configuration not stated) | 3% | 3% | 12% | -1 | 5% | ?

Bioassay records (PubChem)
